Only some compounds are listed: those with a hit (about 6.2% of all), similar ones and a draw of the others.
HT1080 IDH1KD tx – qHTS for induction of synthetic lethality in tumor cells producing 2HG: qHTS for the HT-1080-IDH1KD cell line; HT-1080 IDH1 knockdown viability, ATP luminescence, 48 h; Potency, µM (top dose mostly 46.1 µM), for inactives: at the highest dose activity, negative = toxicity, hits mostly cytotoxic; 360,000 compounds, 2% hits; AID 686971, 2013;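 also: 0% = DMSO wells and -100% = cell-free medium wells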
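Assay cells: HT-1080 with IDH1 knockdown, 750 per well, RPMI/5% FBS. Exposure: 48 h at 37 °C following 2 h pre-incubation. Read: CellTiter-Glo luminescence; fitted concentration-response, curve class assigned.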
KB-3-1 tox – qHTS assay for MDR1-selective chemotherapeutics: Primary screen using the parental adenocarcinoma cell KB-3-1; KB-3-1 viability, CellTiter-Glo ATP luminescence, 72 h; 400,000 compounds, 1.4% hits; Potency, µM (series often up to 46.1 µM), usual class: cytotoxic; also: % is scaled to controls: 0 for no effect and ±100 for the full control effect; nearly all actives have a fitted effect of over 60% in size
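Screening of KB-3-1 cells (DMEM, 10% FBS, phenol-red free) ran from lowest to highest compound concentration; after 72 h at 37 °C viability was read luminescently and curves fitted.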
ATXN2 expr inh – Primary qHTS for Inhibitors of ATXN expression | HEK-293 ATXN2-luciferase reporter, luminescence, 24 h | Potency, µM (series often up to 57 µM), inactives show at the top dose activity change, negative = inhibition, most hits filed as inhibitors | 360,000 compounds, 0.72% hits; also: % is scaled to controls: 0 for no effect and ±100 for the full control effect; nearly all actives have a fitted effect of over 55% in size
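ATXN2-luciferase reporter cells (luciferase flanked by upstream and downstream ATXN2 gene portions) were treated 24 h at 37 °C with compounds at up to 57 uM. SteadyGlo luminescence gave expression; GF-AFC fluorescence gave viability.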
HT1080NT lethal – qHTS for induction of synthetic lethality in tumor cells producing 2HG: qHTS for the HT-1080-NT fibrosarcoma cell line | 360,000 compounds, 1.6% hits | AID 686970, 2013 | HT-1080-NT fibrosarcoma viability, CellTiter-Glo ATP luminescence, 48 h | Potency, µM (doses to about 46.1 µM), for the others: at the highest dose activity, negative = less viability, hits mostly cytotoxic;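 also: NT is the 2HG producing partner of a matched IDH1 knockdown line; 0% = DMSO-treated cells and -100% = media-only wells without cells; nearly all actives have a fitted effect of over 55% in size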
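750 cells/well, RPMI + 5% FBS; 2 h settle, compound pin-transfer, 48 h at 37 degrees C. CellTiter-Glo 10 min RT, luminescence. Normalized to DMSO and media-only wells.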
S2 tox – Viability Counterscreen for Primary qHTS for Inhibitors of ATXN expression; S2 cells (HEK-293 line with an ATXN2-luciferase reporter) viability, CellTiter-Fluor protease fluorescence, 24 h; Potency, µM (highest dose often 56.7 µM), usual class: cytotoxic; 400,000 compounds, 0.49% hits; also: nearly all actives have a fitted effect of over 40% in size
KB-V1 MDR tox – qHTS assay for MDR1-selective chemotherapeutics: Primary screen using the drug-selected MDR subline cells KB-V1; KB-V1 MDR cells viability, CellTiter-Glo, 72 h; Potency, µM (highest dose often 46.1 µM), hits mostly cytotoxic; 400,000 compounds, 3.4% hits; also: % is scaled to controls: 0 for no effect and ±100 for the full control effect; nearly all actives have a fitted effect of over 60% in size
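Cells of the MDR subline KB-V1 are plated, dosed with compound at multiple concentrations, and incubated 72 h at 37 degrees C; CellTiter-Glo is then added and luminescence read after 10 min.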
Starred values were filed as active, the others as inactive; i = inactive; ? = inconclusive; . = no result shown. Calls follow the shape of the dose curve; as a rule, active = well fitted curve in the direction sought with a large enough effect; inconclusive = small, poorly fitted or top-dose-only effect, or another doubt; inactive = no such curve, though single readings can be large; an effect the other way counts as inactive or inconclusive. Potency is read from the fitted curve at half-maximal effect.

SMILES	HT1080 IDH1KD tx	KB-3-1 tox	ATXN2 expr inh	HT1080NT lethal	S2 tox	KB-V1 MDR tox
O=C(CCCCCCC(=O)Nc1ccccc1)NO	.	8.2µM*	179%	.	?	1.3µM*
N#Cc1ccc(OCC(O)CN2CCN(CC(O)COc3ccc(C#N)cc3)CC2)cc1 (stereo not given)	4%	i	-36%	8%	i	?
CCc1ccc(CN2C(=O)CCC2(C)C(=O)NC2CCCC2)cc1 (stereo not given)	5%	i	-3%	4%	i	21µM*
COc1ccc(S(=O)(=O)NCc2ccccn2)cc1NC(=O)c1ccccc1C	?	15µM*	-16%	?	i	?
O=C1CSC(=Nc2cccc(C(=O)O)c2)N1	14%	i	10%	5%	i	i
O=c1[nH]c2ccccc2n1CCC1CCCCC1	?	i	24%	-14%	i	18µM*
Cc1ccc(CN=Cc2[nH]c3ccc(Br)c(Cl)c3c2O)cc1	18µM*	i	-21%	-24%	i	i
COc1ccc(Cc2noc(CN3CCCN(Cc4ccc(F)cc4)CC3)n2)cc1OC	8%	i	-20%	-1%	i	?
Cc1cc(C)cc(C(=O)NC(=S)Nc2ccc3c(c2)OCCO3)c1	10%	i	21%	-3%	i	4.6µM*
Cc1ccccc1NC(=O)c1cc(N)ccc1N1CCCCC1	-18%	i	6%	-6%	i	15µM*
COc1ccccc1C1(O)CCN(C(=O)c2cccs2)CC1	-4%	i	4%	-2%	i	21µM*
O=C(O)/C=C/C(=O)c1ccc2c(c1)CCc1ccccc1-2	?	13µM*	5.6µM*	18µM*	7.1µM*	?
CCC(C)(C)NC(=O)C(c1ccc(C)cc1)N(Cc1cccnc1)C(=O)c1csnn1 (stereo not given)	6%	i	-10%	1%	i	i
COc1ccccc1NC(=O)N(Cc1ccc2c(c1)OCO2)Cc1nc2ccccc2c(=O)[nH]1	12%	i	-6%	7%	i	i
COc1cc2nc(CCc3nc4cc(OC)c(OC)cc4[nH]3)[nH]c2cc1OC	.	i	.	.	.	i
COc1cccc2sc(N(CCCN(C)C)C(=O)c3ccc(S(=O)(=O)N4CCc5ccccc5C4)cc3)nc12	?	i	?	?	?	i
O=C(C[n+]1cc(-c2ccccc2)n2c1CCC2)Nc1nc(-c2ccccc2)cs1	-10%	16µM*	10%	0%	i	i
O=S(=O)(c1ccccc1)N1CCC(O)(CSc2ccccc2)CC1	-24%	i	-27%	23µM*	i	i
Cc1cccc2c(=O)[nH]c3c(-c4nc(-c5ccc(Cl)cc5)cs4)c(O)cn3c12	.	i	.	.	.	i
COc1ccc(-c2noc(N3CCN(c4ccc(C)cc4)C(C)C3)n2)cc1OC (stereo not given)	.	i	-23%	.	i	?
CN(C)CCNC(=O)c1ccc(COc2ccc(Cl)cc2Cl)cc1	?	?	?	10µM*	?	18µM*
O=C(Cc1ccccc1)Nc1ncnc2c1C(c1ccccc1)c1c(ccc3ccccc13)O2 (stereo not given)	.	?	-31%	.	i	18µM*
O=C1C=C(NCCc2cc(Br)c(O)c(Br)c2)C(=O)c2ncccc21	10µM*	7.3µM*	9.5µM*	?	?	5.8µM*

High-throughput results: PubChem, National Center for Advancing Translational Sciences (NCATS)
